# Reference: paper PMC11006913
# Legend:
# Experiment in all cases: PBM; 200 nM protein, PBS
# Conditions in all cases: dsDNA, one strand shown
# VENTX = target: T1, VENTX (Homo sapiens, UniProt O95231 78-163)
# T1 sequence: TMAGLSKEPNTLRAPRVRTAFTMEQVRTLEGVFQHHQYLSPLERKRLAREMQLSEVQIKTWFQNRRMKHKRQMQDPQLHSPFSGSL
# HOXA7 [1] = target: HOXA7 (Homo sapiens, UniProt P31268 116-202)
# HOXB6 [2] = target: HOXB6 (Homo sapiens, UniProt P17509 132-218, K202E)
# HOXA7 [3] = target: HOXA7 (Homo sapiens, UniProt P31268 116-202, W177C)
# HOXB6 [4] = target: HOXB6 (Homo sapiens, UniProt P17509 132-218)
# HOXB9 [5] = target: HOXB9 (Homo sapiens, UniProt P17482 171-250, T197M)
# PAX4 = target: T2, PAX4 (Homo sapiens, UniProt O43316 9-242, R200K)
# T2 sequence: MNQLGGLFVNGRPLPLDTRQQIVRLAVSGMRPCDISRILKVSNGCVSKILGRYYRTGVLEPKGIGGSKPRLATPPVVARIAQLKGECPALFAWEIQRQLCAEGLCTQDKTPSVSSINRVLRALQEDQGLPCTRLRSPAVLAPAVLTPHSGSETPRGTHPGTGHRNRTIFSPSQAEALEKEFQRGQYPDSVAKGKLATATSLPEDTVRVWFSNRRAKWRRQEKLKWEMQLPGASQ
# HOXB9 [6] = target: HOXB9 (Homo sapiens, UniProt P17482 171-250)
# HOXB9 [7] = target: HOXB9 (Homo sapiens, UniProt P17482 171-250, R186Q)
# HOXC9 [8] = target: HOXC9 (Homo sapiens, UniProt P31274 178-260, K195R)
# HOXD13 [9] = target: HOXD13 (Homo sapiens, UniProt P35453 263-343, T313R)
# HOXC9 [10] = target: HOXC9 (Homo sapiens, UniProt P31274 178-260, R193K)
# HOXD13 [11] = target: HOXD13 (Homo sapiens, UniProt P35453 263-343)
# HOXD13 [12] = target: HOXD13 (Homo sapiens, UniProt P35453 263-343, T313A)
# HOXC9 [13] = target: HOXC9 (Homo sapiens, UniProt P31274 178-260, R222W)
# HOXC10 [14] = target: HOXC10 (Homo sapiens, UniProt Q9NYD6 254-340)
# HOXC10 [15] = target: HOXC10 (Homo sapiens, UniProt Q9NYD6 254-340, K271E)
# Sequence of HOXC10 (Homo sapiens, UniProt Q9NYD6 254-340, K271E) (Q9NYD6 254-340 K271E): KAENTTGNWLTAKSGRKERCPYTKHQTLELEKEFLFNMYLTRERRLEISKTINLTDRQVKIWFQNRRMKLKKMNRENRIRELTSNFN
# Sequence of HOXB9 (Homo sapiens, UniProt P17482 171-250, T197M) (P17482 171-250 T197M): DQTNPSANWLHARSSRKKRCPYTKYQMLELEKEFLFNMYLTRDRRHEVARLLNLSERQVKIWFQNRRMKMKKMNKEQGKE
# Sequence of HOXA7 (Homo sapiens, UniProt P31268 116-202, W177C) (P31268 116-202 W177C): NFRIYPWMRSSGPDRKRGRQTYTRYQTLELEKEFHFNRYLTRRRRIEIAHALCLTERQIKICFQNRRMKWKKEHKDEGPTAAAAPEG
# Sequence of HOXA7 (Homo sapiens, UniProt P31268 116-202) (P31268 116-202): as the sequence (P31268 116-202 W177C) above, with C62W counted along it
# Sequence of HOXB6 (Homo sapiens, UniProt P17509 132-218, K202E) (P17509 132-218 K202E): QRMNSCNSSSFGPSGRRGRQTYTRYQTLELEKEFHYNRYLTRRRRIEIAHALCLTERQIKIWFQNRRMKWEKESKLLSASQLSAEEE
# Sequence of HOXB9 (Homo sapiens, UniProt P17482 171-250) (P17482 171-250): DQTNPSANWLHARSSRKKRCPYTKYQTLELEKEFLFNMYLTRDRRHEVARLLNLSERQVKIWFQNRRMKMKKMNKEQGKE
# Sequence of HOXB9 (Homo sapiens, UniProt P17482 171-250, R186Q) (P17482 171-250 R186Q): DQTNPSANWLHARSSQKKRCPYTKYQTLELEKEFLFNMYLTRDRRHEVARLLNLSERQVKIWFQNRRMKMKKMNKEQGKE
# Sequence of HOXD13 (Homo sapiens, UniProt P35453 263-343) (P35453 263-343): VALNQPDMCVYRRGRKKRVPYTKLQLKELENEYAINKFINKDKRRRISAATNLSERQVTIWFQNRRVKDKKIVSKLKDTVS
# Sequence of HOXD13 (Homo sapiens, UniProt P35453 263-343, T313A) (P35453 263-343 T313A): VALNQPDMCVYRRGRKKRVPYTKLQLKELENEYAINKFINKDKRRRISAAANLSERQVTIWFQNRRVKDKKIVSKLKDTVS
# Sequence of HOXB6 (Homo sapiens, UniProt P17509 132-218) (P17509 132-218): as the sequence (P17509 132-218 K202E) above, with E71K counted along it
# Sequence of HOXD13 (Homo sapiens, UniProt P35453 263-343, T313R) (P35453 263-343 T313R): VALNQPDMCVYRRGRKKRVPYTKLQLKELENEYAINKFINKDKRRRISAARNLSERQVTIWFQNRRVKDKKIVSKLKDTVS
# Sequence of HOXC9 (Homo sapiens, UniProt P31274 178-260, R193K) (P31274 178-260 R193K): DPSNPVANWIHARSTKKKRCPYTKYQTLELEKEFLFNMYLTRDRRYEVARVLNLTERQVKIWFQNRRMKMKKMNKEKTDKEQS
# Sequence of HOXC9 (Homo sapiens, UniProt P31274 178-260, R222W) (P31274 178-260 R222W): as the sequence (P31274 178-260 R193K) above, with K16R, R45W counted along it
# Sequence of HOXC10 (Homo sapiens, UniProt Q9NYD6 254-340) (Q9NYD6 254-340): as the sequence (Q9NYD6 254-340 K271E) above, with E18K counted along it
# Sequence of HOXC9 (Homo sapiens, UniProt P31274 178-260, K195R) (P31274 178-260 K195R): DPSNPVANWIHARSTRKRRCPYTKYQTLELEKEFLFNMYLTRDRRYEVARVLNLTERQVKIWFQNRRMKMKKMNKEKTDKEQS
sequence,measurement,setting,value
ATCGATTA,binding signal,VENTX,"12.6 upbm affinity estimate (log intensity, higher = more binding, comparable within an allelic series)"
ACTAATGA,binding signal,VENTX,"12.7 upbm affinity estimate (log intensity, higher = more binding, comparable within an allelic series)"
CCATTAAG,binding signal,VENTX,"12.3 upbm affinity estimate (log intensity, higher = more binding, comparable within an allelic series)"
same,binding signal,HOXA7 [1],"11.6 upbm affinity estimate (log intensity, higher = more binding, comparable within an allelic series)"
same,binding signal,HOXB6 [2],"9.89 upbm affinity estimate (log intensity, higher = more binding, comparable within an allelic series)"
same,binding signal,HOXA7 [3],"8.82 upbm affinity estimate (log intensity, higher = more binding, comparable within an allelic series)"
same,binding signal,HOXB6 [4],"12 upbm affinity estimate (log intensity, higher = more binding, comparable within an allelic series)"
CCTCATTA,binding signal,VENTX,"12.5 upbm affinity estimate (log intensity, higher = more binding, comparable within an allelic series)"
GACCAGGC,binding signal,HOXB9 [5],"8.29 upbm affinity estimate (log intensity, higher = more binding, comparable within an allelic series)"
same,binding signal,VENTX,"8.13 upbm affinity estimate (log intensity, higher = more binding, comparable within an allelic series)"
same,binding signal,HOXA7 [1],"8.38 upbm affinity estimate (log intensity, higher = more binding, comparable within an allelic series)"
same,binding signal,PAX4,"9.22 upbm affinity estimate (log intensity, higher = more binding, comparable within an allelic series)"
same,binding signal,HOXB9 [6],"8.23 upbm affinity estimate (log intensity, higher = more binding, comparable within an allelic series)"
same,binding signal,HOXB9 [7],"8.26 upbm affinity estimate (log intensity, higher = more binding, comparable within an allelic series)"
same,binding signal,HOXA7 [3],"8.39 upbm affinity estimate (log intensity, higher = more binding, comparable within an allelic series)"
GCTAATGA,binding signal,VENTX,"12.5 upbm affinity estimate (log intensity, higher = more binding, comparable within an allelic series)"
ATCATTAG,binding signal,VENTX,"12.5 upbm affinity estimate (log intensity, higher = more binding, comparable within an allelic series)"
CGGTTCCC,binding signal,HOXB9 [5],"8.58 upbm affinity estimate (log intensity, higher = more binding, comparable within an allelic series)"
same,binding signal,HOXB9 [6],"8.52 upbm affinity estimate (log intensity, higher = more binding, comparable within an allelic series)"
same,binding signal,HOXB9 [7],"8.49 upbm affinity estimate (log intensity, higher = more binding, comparable within an allelic series)"
TATTAATA,binding signal,HOXB9 [5],"10.1 upbm affinity estimate (log intensity, higher = more binding, comparable within an allelic series)"
same,binding signal,HOXC9 [8],"12.6 upbm affinity estimate (log intensity, higher = more binding, comparable within an allelic series)"
same,binding signal,HOXA7 [1],"11.2 upbm affinity estimate (log intensity, higher = more binding, comparable within an allelic series)"
same,binding signal,PAX4,"11.7 upbm affinity estimate (log intensity, higher = more binding, comparable within an allelic series)"
same,binding signal,HOXB6 [2],"10 upbm affinity estimate (log intensity, higher = more binding, comparable within an allelic series)"
same,binding signal,HOXD13 [9],"10.9 upbm affinity estimate (log intensity, higher = more binding, comparable within an allelic series)"
same,binding signal,HOXC9 [10],"12.5 upbm affinity estimate (log intensity, higher = more binding, comparable within an allelic series)"
same,binding signal,HOXD13 [11],"11.9 upbm affinity estimate (log intensity, higher = more binding, comparable within an allelic series)"
same,binding signal,HOXD13 [12],"12 upbm affinity estimate (log intensity, higher = more binding, comparable within an allelic series)"
same,binding signal,HOXC9 [13],"11.1 upbm affinity estimate (log intensity, higher = more binding, comparable within an allelic series)"
same,binding signal,HOXA7 [3],"9.08 upbm affinity estimate (log intensity, higher = more binding, comparable within an allelic series)"
same,binding signal,HOXB6 [4],"11.7 upbm affinity estimate (log intensity, higher = more binding, comparable within an allelic series)"
CGCCGCCG,binding signal,VENTX,"8.3 upbm affinity estimate (log intensity, higher = more binding, comparable within an allelic series)"
same,binding signal,HOXA7 [1],"8.5 upbm affinity estimate (log intensity, higher = more binding, comparable within an allelic series)"
same,binding signal,HOXC10 [14],"10 upbm affinity estimate (log intensity, higher = more binding, comparable within an allelic series)"
same,binding signal,HOXD13 [9],"9.36 upbm affinity estimate (log intensity, higher = more binding, comparable within an allelic series)"
same,binding signal,HOXD13 [11],"9.39 upbm affinity estimate (log intensity, higher = more binding, comparable within an allelic series)"
same,binding signal,HOXC10 [15],"10 upbm affinity estimate (log intensity, higher = more binding, comparable within an allelic series)"
same,binding signal,HOXD13 [12],"9.5 upbm affinity estimate (log intensity, higher = more binding, comparable within an allelic series)"
same,binding signal,HOXA7 [3],"8.25 upbm affinity estimate (log intensity, higher = more binding, comparable within an allelic series)"
